Experimental data published in the supplement of paper PMC10849652.
Targets with a hit are over-represented here; the source holds about 7,900 in all. About 0.6% of all pairs of compound and target were hits. Unmarked numbers belong to inactive results.

Tests used:
Assay in all cases: log2 fold change, soluble protein after heating vs DMSO (PISA); higher = thermal stabilisation; K562 cells, 10 uM, 30 min; active = over 0.2 and 3.5 SD of the protein, either way, in both replicates (recomputed)
[1] = compound: NC(=O)Nc1cc(-c2cccc(F)c2)sc1C(=O)N[C@H]1CCCNC1
Outline: (§1)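 Soluble protein was defined as the supernatant after 21,000xg for 90 min. It came from K562 cells at 2×10^6 cells/mL given 10 μM compound for 30 min, heated in aliquots for 3 min across 48°C-58°C, pooled, and extracted in PBS with 0.5% NP-40 at 4°C, and was quantified by TMTpro 16plex LC-MS/MS with equalised channel sums. Thermal stability against control samples, from duplicates, is reported as log2 fold change.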

[2] = compound: NC(=O)c1cnc(N[C@@H]2CCCC[C@@H]2N)nc1Nc1cccc(-n2nccn2)c1
Outline: as §1

[3] = compound: NCC(=O)Nc1ccc(-n2nc(C(F)(F)F)cc2-c2ccc3c(ccc4ccccc43)c2)cc1
Outline: as §1

entinostat = compound: Nc1ccccc1NC(=O)c1ccc(CNC(=O)OCc2cccnc2)cc1 [entinostat]
Outline: as §1

vorinostat = compound: O=C(CCCCCCC(=O)Nc1ccccc1)NO [vorinostat]
Outline: as §1

[4] = compound: O=C1NC(=O)C(c2cnc3ccccn23)=C1c1cn2c3c(cc(F)cc13)CN(C(=O)N1CCCCC1)CC2
Outline: as §1

[5] = compound: NC1(c2ccc(-c3nc4ccn5c(=O)[nH]nc5c4cc3-c3ccccc3)cc2)CCC1
Outline: as §1

citarinostat = compound: O=C(CCCCCCNC(=O)c1cnc(N(c2ccccc2)c2ccccc2Cl)nc1)NO [citarinostat]
Outline: as §1

silmitasertib = compound: O=C(O)c1ccc2c(c1)nc(Nc1cccc(Cl)c1)c1ccncc12 [silmitasertib]
Outline: as §1

[6] = compound: c1cc(OCCN2CCCCC2)cc(-c2n[nH]c3ccc(-c4nnc[nH]4)cc23)c1
Outline: as §1

UniProt Q8WYH8, sequence (Q8WYH8 whole entry, looked up): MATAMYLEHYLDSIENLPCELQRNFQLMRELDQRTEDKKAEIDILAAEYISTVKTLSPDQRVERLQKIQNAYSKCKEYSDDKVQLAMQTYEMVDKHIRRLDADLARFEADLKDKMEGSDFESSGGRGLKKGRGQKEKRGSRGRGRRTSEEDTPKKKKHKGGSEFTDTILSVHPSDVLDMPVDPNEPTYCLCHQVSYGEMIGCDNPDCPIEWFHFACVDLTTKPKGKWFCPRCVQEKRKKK
UniProt O95279, sequence (O95279 whole entry, looked up): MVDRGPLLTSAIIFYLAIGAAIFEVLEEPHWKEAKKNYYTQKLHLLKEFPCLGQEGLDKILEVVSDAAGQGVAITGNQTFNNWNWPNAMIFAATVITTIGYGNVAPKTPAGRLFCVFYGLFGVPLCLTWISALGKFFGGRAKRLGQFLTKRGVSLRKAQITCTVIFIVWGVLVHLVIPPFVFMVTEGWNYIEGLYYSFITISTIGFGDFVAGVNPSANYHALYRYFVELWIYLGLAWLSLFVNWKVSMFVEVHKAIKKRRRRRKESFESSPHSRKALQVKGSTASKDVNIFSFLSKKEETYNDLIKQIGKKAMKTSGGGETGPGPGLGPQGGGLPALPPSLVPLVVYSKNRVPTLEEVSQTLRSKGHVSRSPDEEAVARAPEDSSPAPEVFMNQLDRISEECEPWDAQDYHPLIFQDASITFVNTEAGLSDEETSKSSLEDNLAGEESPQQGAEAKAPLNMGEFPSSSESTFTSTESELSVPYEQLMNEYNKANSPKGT
UniProt Q7L590, sequence (Q7L590 whole entry, looked up): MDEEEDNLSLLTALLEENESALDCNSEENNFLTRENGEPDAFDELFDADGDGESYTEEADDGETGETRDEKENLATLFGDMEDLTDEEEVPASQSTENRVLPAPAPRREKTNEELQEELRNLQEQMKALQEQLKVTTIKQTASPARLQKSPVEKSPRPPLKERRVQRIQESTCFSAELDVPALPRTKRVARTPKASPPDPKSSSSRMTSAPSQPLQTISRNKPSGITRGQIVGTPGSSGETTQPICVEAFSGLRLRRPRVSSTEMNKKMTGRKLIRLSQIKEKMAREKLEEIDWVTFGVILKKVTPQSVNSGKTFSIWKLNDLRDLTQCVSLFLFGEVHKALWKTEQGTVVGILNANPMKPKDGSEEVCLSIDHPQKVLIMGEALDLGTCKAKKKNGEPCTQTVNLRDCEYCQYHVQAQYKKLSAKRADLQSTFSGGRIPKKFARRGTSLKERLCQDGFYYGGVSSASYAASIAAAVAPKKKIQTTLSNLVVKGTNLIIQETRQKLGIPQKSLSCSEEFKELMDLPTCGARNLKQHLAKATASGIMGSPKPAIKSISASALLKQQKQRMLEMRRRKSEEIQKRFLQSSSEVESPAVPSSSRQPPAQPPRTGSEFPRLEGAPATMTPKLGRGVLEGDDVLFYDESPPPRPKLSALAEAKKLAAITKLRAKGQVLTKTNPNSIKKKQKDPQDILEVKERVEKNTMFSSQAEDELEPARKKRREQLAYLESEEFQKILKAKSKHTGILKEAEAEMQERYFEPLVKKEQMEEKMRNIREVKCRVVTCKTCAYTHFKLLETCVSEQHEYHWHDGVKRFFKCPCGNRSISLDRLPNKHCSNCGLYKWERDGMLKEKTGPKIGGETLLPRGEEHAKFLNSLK
UniProt P28290, sequence (P28290 whole entry, looked up): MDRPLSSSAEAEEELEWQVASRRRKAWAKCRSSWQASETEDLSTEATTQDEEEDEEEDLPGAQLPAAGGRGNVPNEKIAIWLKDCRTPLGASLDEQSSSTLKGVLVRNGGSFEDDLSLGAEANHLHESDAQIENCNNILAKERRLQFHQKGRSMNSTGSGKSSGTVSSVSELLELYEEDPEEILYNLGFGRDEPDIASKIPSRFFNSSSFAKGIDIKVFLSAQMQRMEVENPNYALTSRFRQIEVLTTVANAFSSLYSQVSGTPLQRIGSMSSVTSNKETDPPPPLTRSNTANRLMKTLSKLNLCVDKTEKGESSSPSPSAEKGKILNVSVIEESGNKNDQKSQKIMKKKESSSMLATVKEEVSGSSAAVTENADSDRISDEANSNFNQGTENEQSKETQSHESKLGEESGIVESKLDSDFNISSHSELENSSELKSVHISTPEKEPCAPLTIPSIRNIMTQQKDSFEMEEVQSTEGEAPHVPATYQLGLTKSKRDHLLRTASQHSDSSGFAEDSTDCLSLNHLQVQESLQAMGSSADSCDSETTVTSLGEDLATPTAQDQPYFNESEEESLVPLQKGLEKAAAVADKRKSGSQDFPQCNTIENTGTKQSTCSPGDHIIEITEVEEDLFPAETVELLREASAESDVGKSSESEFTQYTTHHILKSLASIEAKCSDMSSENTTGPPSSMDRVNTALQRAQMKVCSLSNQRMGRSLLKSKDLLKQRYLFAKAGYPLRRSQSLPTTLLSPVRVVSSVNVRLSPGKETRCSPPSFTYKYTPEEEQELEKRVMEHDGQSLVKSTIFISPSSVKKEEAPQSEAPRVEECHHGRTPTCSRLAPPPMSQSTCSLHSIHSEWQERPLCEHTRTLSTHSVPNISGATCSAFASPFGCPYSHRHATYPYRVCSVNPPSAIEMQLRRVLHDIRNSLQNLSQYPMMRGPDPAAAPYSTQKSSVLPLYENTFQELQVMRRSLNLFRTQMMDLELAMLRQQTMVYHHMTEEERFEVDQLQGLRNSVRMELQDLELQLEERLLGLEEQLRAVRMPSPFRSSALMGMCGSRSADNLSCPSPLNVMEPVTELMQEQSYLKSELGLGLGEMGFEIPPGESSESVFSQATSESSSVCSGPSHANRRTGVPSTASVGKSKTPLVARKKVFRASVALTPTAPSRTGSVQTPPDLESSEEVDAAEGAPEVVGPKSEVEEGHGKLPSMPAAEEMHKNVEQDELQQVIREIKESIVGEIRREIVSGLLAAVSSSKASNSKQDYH
UniProt Q15528, sequence (Q15528 whole entry, looked up): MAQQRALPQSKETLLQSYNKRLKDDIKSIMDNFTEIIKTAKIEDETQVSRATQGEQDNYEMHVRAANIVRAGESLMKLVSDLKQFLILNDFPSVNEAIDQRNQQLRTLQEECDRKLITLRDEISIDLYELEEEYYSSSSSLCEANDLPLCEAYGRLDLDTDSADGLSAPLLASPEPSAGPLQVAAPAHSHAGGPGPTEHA
UniProt Q12851, sequence (Q12851 whole entry, looked up): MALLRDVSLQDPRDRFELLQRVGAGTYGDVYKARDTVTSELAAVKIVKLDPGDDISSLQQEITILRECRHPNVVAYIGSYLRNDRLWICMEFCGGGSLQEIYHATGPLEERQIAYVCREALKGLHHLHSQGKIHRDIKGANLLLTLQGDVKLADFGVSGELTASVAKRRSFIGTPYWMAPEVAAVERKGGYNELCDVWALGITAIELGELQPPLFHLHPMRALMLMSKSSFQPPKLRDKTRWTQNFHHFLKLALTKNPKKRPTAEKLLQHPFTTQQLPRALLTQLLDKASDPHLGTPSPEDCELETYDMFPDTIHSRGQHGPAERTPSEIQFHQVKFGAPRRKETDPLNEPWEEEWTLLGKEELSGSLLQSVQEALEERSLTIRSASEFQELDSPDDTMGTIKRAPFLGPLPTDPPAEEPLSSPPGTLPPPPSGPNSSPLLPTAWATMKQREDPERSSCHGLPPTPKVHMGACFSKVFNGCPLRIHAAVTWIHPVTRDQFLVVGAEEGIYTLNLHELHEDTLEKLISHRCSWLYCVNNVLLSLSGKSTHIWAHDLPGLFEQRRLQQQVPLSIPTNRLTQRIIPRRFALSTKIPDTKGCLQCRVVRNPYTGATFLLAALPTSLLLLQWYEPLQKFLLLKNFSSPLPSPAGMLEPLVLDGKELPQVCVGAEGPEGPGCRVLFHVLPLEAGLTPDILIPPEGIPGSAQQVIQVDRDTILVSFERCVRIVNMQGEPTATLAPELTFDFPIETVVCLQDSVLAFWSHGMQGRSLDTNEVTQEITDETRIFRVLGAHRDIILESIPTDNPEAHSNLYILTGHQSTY
UniProt P08514, sequence (P08514 whole entry, looked up): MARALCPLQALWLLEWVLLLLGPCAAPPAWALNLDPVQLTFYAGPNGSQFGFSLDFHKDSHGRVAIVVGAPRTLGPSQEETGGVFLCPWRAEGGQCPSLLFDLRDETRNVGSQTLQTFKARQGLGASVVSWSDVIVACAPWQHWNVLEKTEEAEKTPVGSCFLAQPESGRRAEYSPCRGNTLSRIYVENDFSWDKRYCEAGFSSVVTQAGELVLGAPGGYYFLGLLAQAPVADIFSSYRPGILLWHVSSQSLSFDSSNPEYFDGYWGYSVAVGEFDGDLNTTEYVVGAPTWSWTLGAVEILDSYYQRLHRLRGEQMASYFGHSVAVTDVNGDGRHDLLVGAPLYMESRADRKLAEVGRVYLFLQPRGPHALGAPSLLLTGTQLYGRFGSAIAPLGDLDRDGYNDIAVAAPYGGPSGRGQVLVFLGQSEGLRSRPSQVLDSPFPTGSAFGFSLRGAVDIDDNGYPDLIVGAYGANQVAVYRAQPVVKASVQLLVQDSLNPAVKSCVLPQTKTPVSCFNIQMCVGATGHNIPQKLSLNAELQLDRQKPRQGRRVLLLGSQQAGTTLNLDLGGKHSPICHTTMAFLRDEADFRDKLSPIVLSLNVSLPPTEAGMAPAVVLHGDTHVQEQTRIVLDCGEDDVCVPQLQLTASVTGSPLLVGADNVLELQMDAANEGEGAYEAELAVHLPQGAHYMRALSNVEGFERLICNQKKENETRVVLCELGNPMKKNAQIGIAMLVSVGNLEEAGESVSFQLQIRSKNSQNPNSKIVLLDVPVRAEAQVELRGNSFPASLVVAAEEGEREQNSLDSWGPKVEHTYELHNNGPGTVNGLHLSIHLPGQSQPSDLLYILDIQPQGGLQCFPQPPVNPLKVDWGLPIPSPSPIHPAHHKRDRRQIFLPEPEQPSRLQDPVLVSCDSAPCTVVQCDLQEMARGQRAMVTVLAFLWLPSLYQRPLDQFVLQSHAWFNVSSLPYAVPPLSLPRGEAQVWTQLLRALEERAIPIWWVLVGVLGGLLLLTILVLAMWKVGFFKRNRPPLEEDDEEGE
UniProt Q52LA3, sequence (Q52LA3 whole entry, looked up): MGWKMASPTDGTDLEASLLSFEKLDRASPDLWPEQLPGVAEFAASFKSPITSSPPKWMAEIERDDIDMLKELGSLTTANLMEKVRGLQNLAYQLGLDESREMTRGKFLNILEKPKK

| Target | log2 fold change [1] | log2 fold change [2] | log2 fold change [3] | log2 fold change (entinostat) | log2 fold change (vorinostat) | log2 fold change [4] | log2 fold change [5] | log2 fold change (citarinostat) | log2 fold change (silmitasertib) | log2 fold change [6] |
| --- | --- | --- | --- | --- | --- | --- | --- | --- | --- | --- |
| ITGA2B (UniProt P08514) | 0.085 | -0.222 | -0.009 | -0.009 | -0.495 (active) | 0.02 | – | – | – | – |
| MAN2B2 (UniProt Q9Y2E5) | 0.063 | -0.099 | 0.089 | -0.018 | – | -0.058 | -0.262 | 0.089 | -0.029 | -0.005 |
| MGST1 (UniProt P10620) | -0.025 | -0.024 | 0.163 | 0.031 | 0.027 | -0.086 | -0.035 | -0.065 | 0.036 | 0.122 |
| MASTL (UniProt Q96GX5) | 0.123 | -0.018 | -0.004 | 0.053 | – | 0.039 | 0.144 | -0.018 | 0.123 | 0.002 |
| LUZP1 (UniProt Q86V48) | 0.055 | 0.089 | 0.058 | -0.081 | -0.119 | 0.084 | 0.087 | – | 0.114 | – |
| MARK2 (UniProt E9PC69) | -0.513 | -0.401 | -0.213 | 0.101 | – | 0.082 | – | 0.024 | – | -0.28 |
| IGFBP3 isoform 2 (UniProt P17936) | 0.042 | -0.142 | -0.043 | -0.02 | 0.167 | -0.047 | – | – | – | – |
| MGST3 (UniProt O14880) | -0.04 | -0.07 | 0.009 | -0.047 | -0.043 | -0.025 | 0.076 | -0.005 | -0.011 | -0.056 |
| MED22 (UniProt Q15528) | 0.042 | 0.029 | 0.023 | 0.049 | – | -0.074 | 0.064 | -0.243 | -0.01 | 0.322 (active) |
| MED25 isoform 3 (UniProt Q71SY5) | -0.016 | -0.021 | 0.064 | 0.065 | -0.349 | – | -0.591 (active) | 0.052 | 0.174 | -0.148 |
| MED7 (UniProt O43513) | 0.034 | 0.122 | -0.041 | -0.16 | – | -0.085 | – | – | – | – |
| LMBR1 isoform 3 (UniProt Q8WVP7) | 0.047 | -0.11 | -0.048 | 0.071 | -0.016 | -0.141 | -0.104 | – | 0.014 | – |
| IL27RA (UniProt Q6UWB1) | -0.077 | -0.091 | -0.123 | 0.016 | – | 0.154 | -0.116 | 0.082 | 0.009 | -0.172 |
| MAP2K5 (UniProt Q13163) | – | -0.025 | – | – | – | – | – | – | – | – |
| LOX (UniProt P28300) | – | – | – | – | – | – | -0.086 | – | 0.187 | – |
| LAMP2 isoform 2 (UniProt P13473) | – | -0.1 | -0.132 | – | -0.113 | 0.027 | -0.321 | 0.061 | 0.003 | -0.275 |
| LEPROT (UniProt O15243) | – | -0.161 | – | – | -0.142 | 0.261 | -0.088 | 0.125 | 0.005 | -0.072 |
| MFSD12 isoform 3 (UniProt Q6NUT3) | 0.073 | -0.159 | – | -0.067 | 0.11 | – | – | 0.1 | – | -0.162 |
| MAPK7 (UniProt Q13164) | – | -0.25 | – | – | -0.069 | 0 | – | – | – | – |
| MAPRE3 isoform 2 (UniProt Q9UPY8) | – | -0.033 | – | – | – | – | – | – | – | – |
| LSR (UniProt M0QZL9) | -0.508 | – | -0.095 | -0.406 | – | -0.074 | – | – | – | – |
| MAP4K2 (UniProt Q12851) | 0.827 (active) | – | – | 0.145 | – | – | – | 0.116 | – | -0.22 |
| MFSD8 (UniProt Q8NHS3) | – | 0.02 | -0.076 | – | -0.008 | -0.007 | -0.115 | -0.003 | 0.069 | -0.129 |
| LRRFIP1 isoform 4 (UniProt Q32MZ4) | – | 0.04 | – | – | -0.062 | -0.019 | – | – | – | – |
| MED29 (UniProt Q9NX70) | – | 0.05 | – | – | – | – | 0.029 | – | 0.133 | – |
| KMT5A (UniProt Q9NQR1) | 0.069 | – | – | -0.258 | 0.096 | – | – | – | – | – |

| Target | log2 fold change [1] | log2 fold change [2] | log2 fold change [3] | log2 fold change (entinostat) | log2 fold change (vorinostat) | log2 fold change [4] | log2 fold change [5] | log2 fold change (citarinostat) | log2 fold change (silmitasertib) | log2 fold change [6] |
| --- | --- | --- | --- | --- | --- | --- | --- | --- | --- | --- |
| LAPTM4B (UniProt Q86VI4) | -0.109 | – | – | -0.126 | -0.064 | – | 0.116 | 0.092 | 0.025 | -0.178 |
| ING5 (UniProt Q8WYH8) | – | – | – | – | – | – | -0.042 | 0.115 | -0.013 | -0.008 |
| MCOLN3 (UniProt Q8TDD5) | – | – | – | – | 0 | – | -0.254 | 0.095 | 0.083 | 0.159 |
| LRRCC1 (UniProt Q9C099) | – | -0.041 | – | – | – | – | – | – | – | – |
| ILF3 (UniProt Q12906) | 0.013 | – | – | 0.058 | – | 0.174 | 0.331 | -0.134 | 0.181 | -0.218 |
| MAGEA8 (UniProt P43361) | – | -0.135 | 0.034 | – | -0.063 | – | – | 0.012 | – | -0.008 |
| LIN52 (UniProt Q52LA3) | – | – | – | – | – | – | 0.294 | – | -0.045 | – |
| MAML1 (UniProt Q92585) | 0.08 | – | 0.088 | -0.104 | – | 0.025 | – | – | – | – |
| MARCHF3 (UniProt Q86UD3) | 0.169 | – | – | -0.038 | – | -0.014 | – | -0.133 | – | -0.26 |
| LRFN1 (UniProt Q9P244) | -0.14 | – | -0.166 | 0.133 | – | 0.036 | – | -0.06 | – | 0.716 |
| ITPRID2 (UniProt P28290) | – | – | -0.059 | – | – | -0.208 | – | -0.029 | – | 0.211 |
| MCM10 (UniProt Q7L590) | 0.522 (active) | – | -0.085 | 0.224 | 0.021 | 0.134 | 0.002 | 0.143 | -0.129 | 0.107 |
| MBLAC1 (UniProt A4D2B0) | – | -0.031 | 0.242 | – | -0.021 | – | -0.179 | 0.01 | -0.082 | -0.067 |
| IPP (UniProt Q9Y573) | – | 0.047 | – | – | – | – | – | – | – | – |
| KXD1 (UniProt Q9BQD3) | – | -0.091 | -0.021 | – | -0.046 | 0.131 | -0.237 | 0.042 | -0.113 | -0.055 |
| KIF1B isoform 3 (UniProt O60333) | – | – | -0.389 | – | – | – | -0.073 | 0.043 | -0.057 | -0.55 |
| IKZF1 isoform 2 (UniProt Q13422) | 0.06 | – | 0.036 | -0.006 | – | – | -0.109 | – | 0.063 | – |
| KIZ (UniProt Q2M2Z5) | – | -0.067 | – | – | 0.137 | – | – | -0.094 | – | 0.045 |
| KCNK5 (UniProt O95279) | -0.066 | – | – | 0.031 | -0.102 | 0.004 | 0.16 | 0.198 | 0.093 | 0.005 |
| MGRN1 isoform 2 (UniProt O60291) | – | 0.11 | – | – | -0.024 | – | – | – | – | – |
| IGFBP6 (UniProt P24592) | – | -0.079 | -0.13 | – | – | – | – | – | – | – |
| MAP4K4 isoform 6 (UniProt O95819) | 0.332 | – | 0.228 | 0.237 | – | – | 0.009 | 0.114 | -0.202 | 0.143 |
| JAK3 (UniProt P52333) | 0 | – | -0.102 | -0.019 | -0.048 | 0.002 | -0.045 | – | -0.003 | – |
| IKZF1 (UniProt R9R4D9) | – | – | – | – | -0.181 | – | – | – | – | – |
| LSR isoform 3 (UniProt Q86X29) | -0.531 | – | – | -0.134 | – | – | -0.327 | – | 0.062 | – |
| MAPK11 (UniProt Q15759) | – | – | – | – | 0.033 | – | – | – | – | – |
